In all, about 2,700 compounds went through this assay and about 160 (5.9%) showed an effect of 50% or more. The full list was thinned out, with strong results kept by preference.
Target: Nonstructural protein 3 (Zika virus) (UniProt A0A024AXB9)
[1] = PRVABC59, Concentration 50.0 uM, Number of replicates 1.0

Nonstructural protein 3 (Zika virus), sequence (A0A024AXB9 as listed by the source): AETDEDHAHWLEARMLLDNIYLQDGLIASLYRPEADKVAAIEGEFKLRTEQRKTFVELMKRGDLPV

O=C(/C=C/c1ccc(N2CCNCC2)cc1)C(=O)N1CCOCC1
inhibition (PRVABC59, Concentration 49.5 uM, Number of replicates 2.0, Standard deviation 0.677594356674037 %): 0.889% | inhibition (PRVABC59, Concentration 99.01 uM, Number of replicates 2.0, Standard deviation 0.8893426734771035 %): 5.61% | inhibition (PRVABC59, Concentration 198.0 uM, Number of replicates 2.0, Standard deviation 1.259902148857129 %): 13.4%

CN(C)c1ccc(/C=C/C(=O)C(=O)N2CCOCC2)cc1
inhibition (PRVABC59, Concentration 49.5 uM, Number of replicates 2.0, Standard deviation 0.8258165831779674 %): 41.6% | inhibition (PRVABC59, Concentration 99.01 uM, Number of replicates 2.0, Standard deviation 0.46055378654400303 %): 57.5% | inhibition (PRVABC59, Concentration 198.0 uM, Number of replicates 2.0, Standard deviation 1.0005081895850734 %): 76.2%

NCc1ccc(/C=C/C(=O)C(=O)N2CCOCC2)cc1
inhibition (PRVABC59, Concentration 49.5 uM, Number of replicates 2.0, Standard deviation 0.6564199696429821 %): 37.2% | inhibition (PRVABC59, Concentration 99.01 uM, Number of replicates 2.0, Standard deviation 0.38644007072414227 %): 58.8% | inhibition (PRVABC59, Concentration 198.0 uM, Number of replicates 2.0, Standard deviation 0.034408012774717715 %): 79%

COc1cc(Cc2ccc3[nH]ncc3c2)nc(N2CCNCC2)n1
inhibition (PRVABC59, Concentration 49.5 uM, Number of replicates 2.0, Standard deviation 0.053655972727460886 %): 4.68% | inhibition (PRVABC59, Concentration 99.01 uM, Number of replicates 2.0, Standard deviation 0.44117163102560114 %): 11% | inhibition (PRVABC59, Concentration 198.0 uM, Number of replicates 2.0, Standard deviation 0.2881536199967374 %): 21.6%

COc1cc(Cc2ccnc(N3CCNCC3)c2)nc(N2CCNCC2)n1
inhibition (PRVABC59, Concentration 49.5 uM, Number of replicates 2.0, Standard deviation 1.782469122426121 %): 19.2% | inhibition (PRVABC59, Concentration 99.01 uM, Number of replicates 2.0, Standard deviation 1.2150848760245847 %): 30.9% | inhibition (PRVABC59, Concentration 198.0 uM, Number of replicates 2.0, Standard deviation 1.1140443816280838 %): 44%

COc1cc(Cc2c(-c3ccc(F)cc3)noc2C)nc(N2CCNCC2)n1
inhibition (PRVABC59, Concentration 49.5 uM, Number of replicates 2.0, Standard deviation 1.339595433070256 %): 48.7% | inhibition (PRVABC59, Concentration 99.01 uM, Number of replicates 2.0, Standard deviation 0.7981008155972035 %): 67.2% | inhibition (PRVABC59, Concentration 198.0 uM, Number of replicates 2.0, Standard deviation 0.25862115465775987 %): 83.1%

CC(C)(C)OC(=O)N[C@H](C(=O)Nc1cccc(CN)c1)c1ccc(OCc2ccccc2)cc1
inhibition (PRVABC59, Concentration 49.5 uM, Number of replicates 2.0, Standard deviation 0.15500599357942563 %): 7.17% | inhibition (PRVABC59, Concentration 99.01 uM, Number of replicates 2.0, Standard deviation 1.1863939989566727 %): 43.6% | inhibition (PRVABC59, Concentration 198.0 uM, Number of replicates 2.0, Standard deviation 0.6438743701278353 %): 80.9%

CC(C)(C)OC(=O)N[C@H](C(=O)Nc1ccc(CN)cc1)c1ccc(OCc2ccccc2)cc1
inhibition (PRVABC59, Concentration 49.5 uM, Number of replicates 2.0, Standard deviation 0.6279742186460096 %): 5.64% | inhibition (PRVABC59, Concentration 99.01 uM, Number of replicates 2.0, Standard deviation 1.57987158185777 %): 32.3% | inhibition (PRVABC59, Concentration 198.0 uM, Number of replicates 2.0, Standard deviation 0.42725710187082055 %): 70.3%

CC(C)Nc1nc2ccc(C(=O)Nc3ccc4cn[nH]c4n3)cc2[nH]1
inhibition (PRVABC59, Concentration 49.5 uM, Number of replicates 2.0, Standard deviation 0.40894109303235027 %): 7.41% | inhibition (PRVABC59, Concentration 99.01 uM, Number of replicates 2.0, Standard deviation 0.19020569275657198 %): 13.2% | inhibition (PRVABC59, Concentration 198.0 uM, Number of replicates 2.0, Standard deviation 0.6447955316488895 %): 25.2%

CC(C)Nc1nc2ccc(C(=O)Nc3nnnn3-c3ccccn3)cc2[nH]1
inhibition (PRVABC59, Concentration 50.0 uM, Number of replicates 2.0, Standard deviation 0.2871029833570578 %): 13.5% | inhibition (PRVABC59, Concentration 100.0 uM, Number of replicates 2.0, Standard deviation 0.2358348824788301 %): 30.1% | inhibition (PRVABC59, Concentration 200.0 uM, Number of replicates 2.0, Standard deviation 0.2742876440114413 %): 66.8%

CCn1ccnc(N2CC[C@@H](C(=O)NC)C2)c1=O
inhibition (PRVABC59, Concentration 49.5 uM, Number of replicates 2.0, Standard deviation 1.330415175115007 %): 6.78% | inhibition (PRVABC59, Concentration 99.01 uM, Number of replicates 2.0, Standard deviation 0.8792533922931717 %): 13.1% | inhibition (PRVABC59, Concentration 198.0 uM, Number of replicates 2.0, Standard deviation 1.1945536288283818 %): 25%

c1ccc2c([C@H]3CCN(CC[C@H]4CCOC4)C3)c[nH]c2c1
inhibition (PRVABC59, Concentration 49.5 uM, Number of replicates 2.0, Standard deviation 1.796591735840356 %): 1.3% | inhibition (PRVABC59, Concentration 99.01 uM, Number of replicates 2.0, Standard deviation 1.8008191859181881 %): 8.43% | inhibition (PRVABC59, Concentration 198.0 uM, Number of replicates 2.0, Standard deviation 1.4478420270377552 %): 18.7%

CCCC[C@H](N)C(=O)N[C@H](C(=O)NCc1ccc(C(N)=O)cc1)c1ccc(OCc2ccccc2)cc1
inhibition (PRVABC59, Concentration 49.5 uM, Number of replicates 2.0, Standard deviation 4.202595364768841 %): 4.08% | inhibition (PRVABC59, Concentration 99.01 uM, Number of replicates 2.0, Standard deviation 1.455996262112855 %): 82.9% | inhibition (PRVABC59, Concentration 198.0 uM, Number of replicates 2.0, Standard deviation 0.15670265711308018 %): 99.2%

CCCC[C@H](N)C(=O)N[C@@H](C(=O)NCc1ccc(C(N)=O)cc1)c1ccc(OCc2ccccc2)cc1
inhibition (PRVABC59, Concentration 49.5 uM, Number of replicates 2.0, Standard deviation 2.90329459480482 %): 4.12% | inhibition (PRVABC59, Concentration 99.01 uM, Number of replicates 2.0, Standard deviation 3.493094389705784 %): 14.2% | inhibition (PRVABC59, Concentration 198.0 uM, Number of replicates 2.0, Standard deviation 4.814160045121922 %): 56.8%

CC(C)Cn1cccc(C(=O)Nc2ccnc3ccccc23)c1=O
inhibition (PRVABC59, Concentration 49.5 uM, Number of replicates 2.0, Standard deviation 2.895437242130631 %): 20.1% | inhibition (PRVABC59, Concentration 99.01 uM, Number of replicates 2.0, Standard deviation 37.62280174563721 %): 0.798% | inhibition (PRVABC59, Concentration 198.0 uM, Number of replicates 2.0, Standard deviation 2.6549790189575497 %): 10.2%

O=c1c(N2CC[C@H](CO)C2)nccn1C1CC1
inhibition (PRVABC59, Concentration 49.5 uM, Number of replicates 2.0, Standard deviation 2.4909219053667124 %): 11.8% | inhibition (PRVABC59, Concentration 99.01 uM, Number of replicates 2.0, Standard deviation 2.8453613913030793 %): 19.9% | inhibition (PRVABC59, Concentration 198.0 uM, Number of replicates 2.0, Standard deviation 1.2782808722061834 %): 35.4%

CCn1c(=O)c(N2CC[C@@H](CO)C2)nc2ccccc21
inhibition (PRVABC59, Concentration 49.5 uM, Number of replicates 2.0, Standard deviation 1.0667198770713235 %): 20.2% | inhibition (PRVABC59, Concentration 99.01 uM, Number of replicates 2.0, Standard deviation 2.3733193853793706 %): 36.2% | inhibition (PRVABC59, Concentration 198.0 uM, Number of replicates 2.0, Standard deviation 1.8335969585925045 %): 55.9%

CCn1ccnc(N2CC[C@@H](CO)C2)c1=O
inhibition (PRVABC59, Concentration 49.5 uM, Number of replicates 2.0, Standard deviation 1.691792032316267 %): 9.83% | inhibition (PRVABC59, Concentration 99.01 uM, Number of replicates 2.0, Standard deviation 1.0699999134098355 %): 17.4% | inhibition (PRVABC59, Concentration 198.0 uM, Number of replicates 2.0, Standard deviation 1.0674090623381738 %): 29.5%

N[C@H]1CCN(c2cccc(CNC(=O)c3ccc4[nH]c(=O)[nH]c4c3F)n2)C1
inhibition (PRVABC59, Concentration 49.5 uM, Number of replicates 2.0, Standard deviation 1.7942103071905888 %): 0.083% | inhibition (PRVABC59, Concentration 99.01 uM, Number of replicates 2.0, Standard deviation 0.9354948212956848 %): 1.95% | inhibition (PRVABC59, Concentration 198.0 uM, Number of replicates 2.0, Standard deviation 18.65130084254076 %): 51.2%

NC(=O)C1(N2CCCCC2)CCN(C(=O)C2CCN(c3ccc(C=O)cc3)CC2)CC1
inhibition [1]: 55.7%

N#CC1(c2ccccc2)CCN(C(=O)C2CCN(c3ccc(C=O)cc3)CC2)CC1
inhibition [1]: 12.6%

O=Cc1ccc(N2CCC(C(=O)N3CCN(c4cccc(O)c4)CC3)CC2)cc1
inhibition [1]: 36.7%

— ChEMBL document CHEMBL5606458, “ASAP - ZIKV NS2B-NS3 protease fluorescence single point” (2024)
